Source: PubChem BioAssay (EPA / NIEHS)
Activity calls are given as the source filed them. Rule for the calls: active = hit-call score of the fitted dose curve at least 0.9, where 1 is the maximum; inactive = score below 0.9.

Experiment: ATG_BRE_CIS: Attagene CIS-FACTORIAL HepG2 Assay for human Bone Morphogenetic Protein (BMP) Response Element (BRE) (AID 2282933)
Conditions: HepG2 BMP response element reporter, Attagene transcription factor profiling; actives raise or lower the signal
Method: ATG_CIS is a cell-based, multiplexed-readout assay that uses HepG2, a human liver cell line, with measurements taken at 24 hours after chemical dosing in a 24-well plate.ATG_BRE_CIS is one of 52 assay component(s) measured or calculated from the ATG_CIS assay. It is designed to make measurements of mRNA induction, a form of inducible reporter, as detected with fluorescence intensity signals by Reverse transcription polymerase chain reaction (RT-PCR) and Capillary electrophoresis technology.Data from the assay component ATG_BRE_CIS was analyzed into 1 assay endpoint. This assay endpoint, ATG_BRE_CIS, was analyzed with bidirectional fitting relative to DMSO as the negative control and baseline of activity. Using a type of inducible reporter, measures of mRNA for gain or loss-of-signal activity can be used to understand the reporter gene at the transcription factor-level as they relate to the gene SMAD1. Furthermore, this assay endpoint can be referred to as a primary readout, because this assay has produced multiple assay endpoints where this one serves a reporter gene function. To generalize the intended target to other relatable targets, this assay endpoint is annotated to the dna binding intended target family, where the subfamily is Smad protein.
Human liver HepG2 cells are transiently transfected with multiple reporter transcription units (MRTUs) in 6-well plates using FuGene 6 reagent (Roche; 3 ml FuGene/1 mg DNA). The MRTU constructs are regulated by a cis-regulating element (promoter). […] A major difference between the CIS and TRANS system is that in CIS activities of endogenous TFs are measured, whereas the TRANS assay evaluates changes in activities of exogenous, chimeric NR-Gal4 proteins. […] At the end of 24 hour incubation, total RNA was isolated using TriZol reagent (Invitrogen). The isolated RNA is then reverse-transcribed using oligo(dT) primer and Mo-MLV reverse transcriptase (Invitrogen) with DNAse I (Ambion) treatment for 30 min. The one-tenth of the produced cDNA was amplified by PCR using Taq DNA polymerase (Invitrogen) and two reporter sequence-specific primers. The PCR products were fluorescently labeled by primer extension with 6-arboxyfluorescein (6-FAM) 5'-labeled reporter sequence-specific primer (2 min at 95 C, 20 s at 68 C and 10 min at 72 C) and these products were digested with 5U of HpaI (New England Biolabs) for 2h at 37 C. The fragments were purified using Qiaquick PCR columns (Qiagen), analyzed on an ABI 3130xL genetic analyzer (Applied Biosystems) with peak positions identified by using a set of X-rhodamine (ROX)-labeled MapMarker1000 molecular weight standards (BioVentures). The raw capillary electrophoresis data was processed using Attagraph software (Attagene).

Row | SMILES | outcome | AC50
1 | CC(C)OC(=O)c1ccccc1 | inactive | –
2 | Nc1ccnc(=O)[nH]1 | inactive | –
3 | CC(C)c1ccc2ncccc2c1 | inactive | –
4 | CC(C)(c1ccccc1)c1ccc(Nc2ccc(C(C)(C)c3ccccc3)cc2)cc1 | inactive | –
5 | C=Cc1ccc(OC(C)=O)cc1 | inactive | –
6 | C=CC(C)(CCC=C(C)C)OC(=O)C=Cc1ccccc1 (stereo not given) | inactive | –
7 | CCC(C)C(=O)OC (stereo not given) | inactive | –
8 | COC(OC)(C(=O)c1ccccc1)c1ccccc1 | inactive | –
9 | C=C(C)[C@@H]1CC=C(C)CC1 | inactive | –
10 | CCC[Si](OC)(OC)OC | inactive | –
11 | O=C(Oc1ccccc1)c1ccccc1O | inactive | –
12 | CCOC(=O)OC(=O)OCC | inactive | –
13 | CCCCCCCC(=O)OCC(COC(=O)CCCCCCC)OC(=O)CCCCCCC | inactive | –
14 | CC(=O)CCC1=C(C)CCCC1(C)C | inactive | –
15 | O=c1c(O)c(-c2ccc(O)cc2O)oc2cc(O)cc(O)c12 | – | 19.3 µM (active)
16 | CCCCCCCCCCCC(=O)N(C)CC(=O)O | inactive | –
17 | CCCCc1ccc(Cl)cc1 | inactive | –
18 | C=C[C@@]1(C)CC(=O)[C@]2(O)[C@@]3(C)[C@@H](O)CCC(C)(C)[C@@H]3[C@H](O)[C@H](OC(C)=O)[C@@]2(C)O1 | inactive | –
19 | C=C(C)C(=O)OCCCCCCCCCCCC | inactive | –
20 | O=C(O)/C=C/c1ccccc1 | inactive | –

Row | SMILES | outcome | AC50
21 | COC(=O)c1ccccc1C | inactive | –
22 | C=C[Si](OCCOC)(OCCOC)OCCOC | inactive | –
23 | CC=CC(=O)OCC(C)C | inactive | –
24 | O=C(C=Cc1ccccc1)OCCc1ccccc1 | inactive | –
25 | CCOC(=O)c1ccccc1C | inactive | –
26 | CC(C)[N+](C)(CCOC(=O)C1c2ccccc2Oc2ccccc21)C(C)C | inactive | –
27 | CN(C)Cc1cc(CN(C)C)c(O)c(CN(C)C)c1 | inactive | –
28 | C[N+](C)(C)CCCNS(=O)(=O)C(F)(F)C(F)(F)C(F)(F)C(F)(F)C(F)(F)C(F)(F)C(F)(F)C(F)(F)F | inactive | –
29 | CCCCCCCCCCCCCCCCCCOS(=O)(=O)O | inactive | –
30 | Oc1c(Cl)cc(Cl)c(Cl)c1Cl | – | 100 µM (active)
31 | CC/C=C\C/C=C\C/C=C\CCCCCCCC(=O)OC | – | 167 µM (active)
32 | O=C(O)c1ccc2c(c1)C(=O)OC2=O | inactive | –
33 | CC(=O)OCc1ccccc1 | inactive | –
34 | Oc1ccc(/C=C/c2cc(O)cc(O)c2)cc1 | inactive | –
35 | CCCCCCCCCCCCCc1ccccc1 | inactive | –
36 | CCOc1ccc(NC(N)=O)cc1 | inactive | –
37 | CC=C(C)C=CC=C(C)C | inactive | –
38 | O=C1CCCN1C1CCCCC1 | inactive | –
39 | C=C(C)OC(C)=O | inactive | –
40 | CCCCCCOc1ccc(N)cc1 | inactive | –
